Screens from PubChem.
Rows were chosen to be rich in hits. Some 3.4% of all compounds tested hit in one or more screens of this group.
Gli-Sufu antag: Gli-Sufu pathway antagonism. Sufu-KO-LIGHT fibroblasts, Gli luciferase reporter luminescence. inhibition, % at 5 µM. hit rate 0.74% among 340,000;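 active means inhibition above about 55%, limit read from the data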
GalR3 antag: human GalR3 antagonism; inhibition, % at 3 µM; AID 651719; O60755; hit rate 0.44% among 360,000; HEK293 GalR3-CNG cAMP membrane potential fluorescence; galR3 body fused to GalR1 C-terminus;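 active means inhibition above the screen-wide average plus 3 SD, cut at about 13% in these data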;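 further: forskolin and galanin both at EC90 stimulate the cells; cAMP rise reported by CNG channel membrane potential dye signal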
COUP-TFII inh: inhibitors of human COUP-TFII (NR2F2); P24468; HEK293T NGFI-A luciferase reporter, luminescence; inhibition, % at 8.6 µM; hit rate 0.7% among 370,000;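 active means inhibition above a per-plate cutoff, mean inhibition of test wells between control levels plus 3 SD, cut at about 38% in these data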;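 further: cells cotransfected with COUP-TFII expression vector driving the NGFI-A reporter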
Target sequence (P24468 whole entry, looked up): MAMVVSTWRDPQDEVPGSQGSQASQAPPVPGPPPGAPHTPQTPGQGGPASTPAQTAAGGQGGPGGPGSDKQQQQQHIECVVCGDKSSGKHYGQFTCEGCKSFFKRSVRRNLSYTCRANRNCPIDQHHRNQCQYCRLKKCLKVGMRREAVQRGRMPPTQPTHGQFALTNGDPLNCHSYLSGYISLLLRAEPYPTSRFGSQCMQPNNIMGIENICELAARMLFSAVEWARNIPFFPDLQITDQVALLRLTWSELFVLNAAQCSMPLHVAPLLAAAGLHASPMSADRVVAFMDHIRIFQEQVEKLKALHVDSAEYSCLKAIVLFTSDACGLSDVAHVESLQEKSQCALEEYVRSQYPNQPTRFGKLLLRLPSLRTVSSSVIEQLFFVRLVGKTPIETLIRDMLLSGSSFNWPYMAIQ
H9c2 protect: protects H9c2 cardiomyocytes from peroxide injury; protection from H2O2 cell death, % at 20 µM; hit rate 0.63% among 360,000; H2O2 injury protection, ATPLite, 2 h;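 active means compounds giving at least 50% protection of heart cells from peroxide-induced death in the single-dose screen, raw or plate-pattern-corrected value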
FXN GAA850 act: activators of GAA850 frataxin (FXN) promoter. HEK293 lucGAA850 FXN promoter luciferase reporter, 24 h; percent of 10 µM SAHA response. activation, % at 6 µM. hit rate 0.56% among 360,000;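 active means activation above the average of all compounds screened plus 3 SD, cutoff fixed separately per campaign, cut at about 7.5% in these data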
SMARCA2 activ: SMARCA2 function activation, primary screen. MG213 cells, MMTV-luciferase reporter, dexamethasone, overnight. activation, % at 9.1 µM. hit rate 1% among 370,000. AID 652017; in the data active means activation above about 7.8%
Gli antag conf: Gli-SUFU antagonism confirmation, single concentration | shares compounds with Gli-Sufu antag | Sufu-KO-LIGHT cells, Gli luciferase reporter, luminescence | inhibition, % at 5 µM | hit rate 40% among 2,500 | AID 602428;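 active means mean inhibition at 5 µM reaching about 45%, limit read from the data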
SufuKO cytotox: cytotoxic in Gli-SUFU antagonist counter-screen | shares compounds with Gli-Sufu antag | Sufu-KO-LIGHT cells cytotoxicity, ATP luminescence | cytotoxicity, % at 5 µM | hit rate 32% among 2,500 | AID 651994;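 active means mean cytotoxicity at 5 µM above about 25%, limit read from the data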;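 further: cells exposed to compound overnight for roughly 16 to 18 hours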
Wnt3a cs: inhibits Wnt3a reporter, counter-screen for Gli-SUFU antagonists. shares compounds with Gli-Sufu antag. Wnt-LIGHT cells, Wnt3a-driven luciferase reporter, luminescence. inhibition, % at 6.25 µM. hit rate 20% among 2,500. AID 651995;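 active means mean inhibition above about 25%, limit read from the data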
Numbers stand for hits; i = inactive; nt = no result shown.

SMILES	Gli-Sufu antag	GalR3 antag	COUP-TFII inh	H9c2 protect	FXN GAA850 act	SMARCA2 activ	Gli antag conf	SufuKO cytotox	Wnt3a cs
O=C(CCCc1ccccc1)Nc1ccccc1[N+](=O)[O-]	i	i	i	i	i	i	nt	nt	nt
CC(=O)c1ccc(N=C2SCCCN2C(=O)C2CCCC2)cc1	i	i	i	i	i	i	nt	nt	nt
Cc1[nH]n(-c2ccccc2)c(=S)c1C=NCCCN=Cc1c(C)[nH]n(-c2ccccc2)c1=S	71	i	i	i	i	i	i	32	i
CCNC(=O)Nc1cc(S(=O)(=O)Nc2ccc(OC)cc2)ccc1N1CCOCC1	61	nt	nt	i	i	nt	61	46	i
Cc1cc(=O)oc2cc(OCC3CC(c4ccc(N(C)C)cc4)=NO3)ccc12 (centres undefined)	98.9	i	i	i	i	i	i	i	i
CCCc1nc(SCC(=O)Nc2nnc(SCC)s2)c2c(=O)n(C)c(=O)n(C)c2n1	58	nt	i	i	i	i	56	35	i
COc1ccc(N2C(=O)c3ccc(C(=O)OC(C)C)cc3C2=O)cc1	91.1	i	i	i	i	i	i	i	i
CCOC(=O)C1(CCOc2ccccc2)CCN(Cc2cccc(OC)c2OC)CC1	56	i	i	i	i	i	i	i	i
C[C@@H]1COC(=O)[C@H](NC(=O)OCC2c3ccccc3-c3ccccc32)C/C=C\C[C@@H](CC(=O)N[C@@H](CO)Cc2ccccc2)C(=O)N1	58.6	i	i	i	i	i	56.8	i	i
COc1ccc2c(c1)c(CC(=O)OCC(N)=O)c(C)n2C(=O)c1ccc(Cl)cc1	64	i	i	i	i	i	i	i	i
Cc1ccc(NC(=O)c2cnn(-c3ccccc3)c2NC(=O)c2ccco2)cc1	i	i	i	i	i	i	nt	nt	nt
CC(=O)c1ccc(-n2cc(-c3ccc(C(C)(C)C)cc3)[n+]3c2SCCC3)cc1	73.4	i	i	i	i	i	64.8	i	i
C=CCNC(=O)CN(C(=O)c1csc2ccc(Cl)cc12)c1cccc(Br)c1	nt	nt	i	nt	nt	i	nt	nt	nt
Cc1cc(Cl)c2oc(C(=O)N3CCN(c4ccncc4)CC3)c(C)c2c1	68	i	i	i	i	i	i	i	i
CC(C)CCNC(=O)C1CCCN(S(=O)(=O)c2ccc3c(c2)CC(C)N3C(=O)C2CC2)C1 (centres undefined)	56.6	i	i	i	i	i	i	i	i
O=C(C1CC1)N1CCc2cc(Br)c(S(=O)(=O)NCCCN3CCCCC3)cc21	nt	nt	i	nt	nt	i	nt	nt	nt
CC[n+]1c(/C=C/c2ccc(OC)c(OC)c2)ccc2ccccc21	i	i	i	i	i	i	nt	nt	nt
CN(C)C(=O)c1cccc(-c2cnc3c(NC=O)cc(-c4ccccc4N(C)C)cn23)c1	nt	i	i	i	i	i	nt	nt	nt
Cc1[nH]c2ccccc2c1[C@H]1[C@@H](CC#N)C1(C)C	i	i	i	i	i	i	i	i	i
CCOC(=O)c1ccc(NC(=O)Nc2nc3ccccc3s2)cc1	nt	i	i	i	i	i	nt	nt	nt
Cc1sc2ncnc(N3CCN(S(=O)(=O)c4ccccc4)CC3)c2c1C	60	nt	nt	i	i	nt	54	26	30
O=[N+]([O-])c1ccc(Cl)c(CN2CCN(c3ncc(Cc4ccccc4)cn3)CC2)c1	nt	i	i	nt	nt	i	nt	nt	nt
COc1ccc(-c2cn(-c3ccc(Br)cc3)c3[n+]2CCS3)cc1	74.5	i	i	i	i	i	76.3	i	60.8
COc1ccc(CN2C/C(=C/c3ccc(C)cc3)N3C(=O)C[C@@H](c4ccccc4)N=C23)c(OC)c1	nt	nt	i	nt	nt	i	nt	nt	nt
CN(CC(=O)O)S(=O)(=O)c1ccc2c(c1)n(C)c(=O)c(=O)n2C	62.8	i	i	i	i	i	i	i	i
SMILES	Gli-Sufu antag	GalR3 antag	COUP-TFII inh	H9c2 protect	FXN GAA850 act	SMARCA2 activ	Gli antag conf	SufuKO cytotox	Wnt3a cs
Nc1[nH]nc2nc3ccccc3cc12	i	i	i	i	i	i	nt	nt	nt
CC(C)c1nnc(NC(=O)c2cccc(NC(=O)C(F)(F)F)c2)s1	i	i	i	i	i	i	nt	nt	nt
CCCCCCCCn1c(=O)c(C(=O)OC)c(N)c2ccccc21	67	i	i	i	i	i	i	i	28
COc1ccc(N2CCN(C3CCCN(Cc4cccc(OC)c4)C3)CC2)cc1 (centres undefined)	i	i	i	i	i	i	nt	nt	nt
COc1cc(/C=N/NC(=S)Nc2cccc(C(=O)O)c2)cc(OC)c1OC	i	i	i	i	i	i	nt	nt	nt
CCOC(=O)N1CCN(C(=O)CSc2ccc3nnc(-c4ccncc4)n3n2)CC1	58.9	i	i	i	i	i	i	33.1	i
CS(=O)(=O)c1ccc(C(=O)OCC(=O)NC(=O)C2CCCCC2)cc1[N+](=O)[O-]	65	i	i	i	i	i	i	i	i
Cc1csc(SCC(=O)Nc2sc3c(c2C#N)CCC3)n1	i	i	i	i	i	i	nt	nt	nt
O=C(Nc1ccc(C(F)(F)F)cc1)c1cc(-c2cccnc2)nc2ccc(Br)cc12	i	i	i	i	i	i	nt	nt	nt
CC(NC(=O)CCNC(=O)c1ccccc1Cl)C1CC2CCC1C2 (centres undefined)	i	i	i	i	i	i	i	i	i
Cc1noc(C)c1C(=O)NCc1ccccc1	i	i	i	i	i	i	nt	nt	nt
CC(=O)Nc1ccc(S(=O)(=O)N2CCC(C(=O)NC3CCCC3)CC2)cc1	i	i	i	i	i	i	nt	nt	nt
CCCCCn1ccc(=N)cc1	i	i	i	i	i	i	nt	nt	nt
CNCCCOc1cc(C)cc(C)c1C	i	i	i	i	i	i	nt	nt	nt
CN(C)c1cc(Nc2ccc(O)cc2)c([N+](=O)[O-])c2nonc12	i	i	i	i	i	i	nt	nt	nt
COC(=O)[C@H](C(C)C)N(Cc1cn(Cc2ccc(C)cc2)nn1)S(=O)(=O)c1ccc(F)cc1Br	nt	nt	i	nt	nt	i	nt	nt	nt
O=C(COc1cc2oc(=O)cc(-c3ccccc3)c2cc1Cl)NCc1ccccn1	i	i	i	i	i	i	i	i	i
O=C(/C=C/c1cccc([N+](=O)[O-])c1)Nc1cccc(NC(=O)c2ccco2)c1	i	i	i	i	i	i	nt	nt	nt
CC(=O)Nc1cccc(C(=O)OCc2ccc([N+](=O)[O-])cc2)c1	63	i	i	i	i	i	i	i	i
CS(=O)(=O)Nc1ccccc1C(=O)OCC(=O)N1CCC(c2ccccc2)=N1	i	i	i	i	i	i	nt	nt	nt
